Test results reported in PubChem BioAssay (NCI).
About 83,000 compounds went through this panel and 20% of them were active in at least one assay; those are over-represented in the sample as a whole.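 Each cell line was grown in a 96-well plate and treated with one concentration of compound for 48 hours. Values below 10 were considered active.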 Calls of active or inactive are those of the source.

Columns and labels:
Test in all cases: NCI-60 one-dose screen, 48 h (100 = growth as untreated, 0 = no growth, -100 = all killed)
Conditions in all cases: 10 µM unless noted
NCI-H23 lung = tested on: NCI-H23 lung
NCI-H322M lung = tested on: NCI-H322M lung
HOP-62 NSCLC = tested on: HOP-62 NSCLC
NCI-H460 lung = tested on: NCI-H460 lung
HOP-92 NSCLC = tested on: HOP-92 NSCLC
NCI-H522 lung = tested on: NCI-H522 lung
A549/ATCC NSCLC = tested on: A549/ATCC NSCLC
786-0 renal = tested on: 786-0 renal
COLO 205 colon = tested on: COLO 205 colon

Measured: growth

COc1ccc(/C=N/NC(=O)Cn2c(-c3ccc(S(C)(=O)=O)cc3)nc3ccccc32)cc1
inactive: NCI-H23 lung 95.5% | NCI-H322M lung 91.3% | HOP-62 NSCLC 107% | NCI-H460 lung 102% | HOP-92 NSCLC 94.1% | NCI-H522 lung 92.9% | A549/ATCC NSCLC 113% | 786-0 renal 99.3% | COLO 205 colon 111%

CC(C)NS(=O)(=O)/N=C1\NC(=O)NC1=C(Cl)Cl
inactive: NCI-H23 lung 101% | NCI-H322M lung 103% | HOP-62 NSCLC 101% | NCI-H460 lung 99.2% | HOP-92 NSCLC 122% | NCI-H522 lung 54.2% | A549/ATCC NSCLC 94% | 786-0 renal 110% | COLO 205 colon 113%

COc1ccc(C2[C@@H](Cl)C(=O)N2c2cc(OC)c(OC)c(OC)c2)cc1Cl (some centres undefined)
inactive: NCI-H23 lung 34.9% | NCI-H322M lung 40% | HOP-62 NSCLC 21% | HOP-92 NSCLC 33.6% | A549/ATCC NSCLC 14.8%
active: NCI-H460 lung 5.19% | NCI-H522 lung -28.7% | 786-0 renal 5.5% | COLO 205 colon -50.2%

CC(=O)Nc1sc2c(c1-c1nc3ccccc3s1)CNC2
inactive: NCI-H23 lung 24.9% | NCI-H322M lung 14.5% | HOP-62 NSCLC 18.6% | A549/ATCC NSCLC 14.1% | 786-0 renal 28.4%
active: NCI-H460 lung 8.68% | HOP-92 NSCLC 0.851% | NCI-H522 lung -12.5% | COLO 205 colon 8.21%

COc1ccc(/C=C/C(c2cc(OC)c(OC)c(OC)c2)n2cncn2)cc1O (centres undefined)
inactive: NCI-H23 lung 41.5% | NCI-H322M lung 54.7% | HOP-62 NSCLC 22.5% | NCI-H460 lung 13.3% | HOP-92 NSCLC 48% | NCI-H522 lung 13% | A549/ATCC NSCLC 40.1% | 786-0 renal 23.3% | COLO 205 colon 60.6%

O=C(O)c1cn(C2CC2)c2cc(N3CCN(C(=O)N4CCOCC4)CC3)c(F)cc2c1=O
inactive: NCI-H23 lung 99.5% | NCI-H322M lung 104% | HOP-62 NSCLC 106% | NCI-H460 lung 115% | HOP-92 NSCLC 95.5% | NCI-H522 lung 89.9% | A549/ATCC NSCLC 108% | 786-0 renal 99.8% | COLO 205 colon 110%

CC(C)(Sc1cc(C(C)(C)C)c(O)c(C(C)(C)C)c1)Sc1cc(C(C)(C)C)c(OC(=O)CCC(=O)O)c(C(C)(C)C)c1
inactive: NCI-H23 lung 40% | NCI-H322M lung 56.4% | HOP-62 NSCLC 44.7% | NCI-H460 lung 28.9% | HOP-92 NSCLC 35.8% | NCI-H522 lung 36.9% | A549/ATCC NSCLC 28.6% | 786-0 renal 44.7% | COLO 205 colon 55%

CSc1ccc2c3c(n(CCCn4ccnc4)c(=O)c2c1)-c1ccccc1C3=O
inactive: NCI-H23 lung 30.7% | NCI-H322M lung 71.7% | HOP-62 NSCLC 34.7% | NCI-H460 lung 11.5% | HOP-92 NSCLC 83.2% | NCI-H522 lung 19.3% | A549/ATCC NSCLC 47.9% | 786-0 renal 20.4% | COLO 205 colon 57.9%

CCOC(=O)NCCCC(=O)NCCc1ccccc1
inactive: NCI-H23 lung 98.9% | NCI-H322M lung 106% | HOP-62 NSCLC 108% | NCI-H460 lung 110% | HOP-92 NSCLC 111% | NCI-H522 lung 106% | A549/ATCC NSCLC 107% | 786-0 renal 105% | COLO 205 colon 114%

COc1ccc(N/N=C/c2cn(-c3ccc(C(=O)O)cc3)nc2-c2cc3ccccc3oc2=O)cc1
inactive: NCI-H23 lung 86.7% | NCI-H322M lung 85.2% | HOP-62 NSCLC 84% | NCI-H460 lung 47.4% | HOP-92 NSCLC 86.6% | NCI-H522 lung 52.3% | A549/ATCC NSCLC 57.1% | 786-0 renal 59% | COLO 205 colon 84.3%

COc1ccc(-c2nc3c(c(-c4ccc(Cl)cc4)nn3-c3ccccc3)c(-c3ccccc3)c2C#N)cc1
inactive: NCI-H23 lung 103% | NCI-H322M lung 102% | HOP-62 NSCLC 111% | NCI-H460 lung 104% | HOP-92 NSCLC 120% | NCI-H522 lung 96.3% | A549/ATCC NSCLC 95.9% | 786-0 renal 108% | COLO 205 colon 118%

c1cc(OCCCCCOc2cccc(-c3nc4ccccc4[nH]3)c2)cc(-c2nc3ccccc3[nH]2)c1
active: NCI-H23 lung 3% | NCI-H460 lung 6.73% | HOP-92 NSCLC -29.3% | NCI-H522 lung -14.8% | COLO 205 colon -59.1%
inactive: NCI-H322M lung 23.1% | HOP-62 NSCLC 39.1% | A549/ATCC NSCLC 13.9% | 786-0 renal 19.8%

C=C1SC(=Nc2ccccc2Cl)N(C(=O)c2sc3ccccc3c2Cl)C1(C)C
active: COLO 205 colon -43.8%
inactive: NCI-H23 lung 36.7% | NCI-H322M lung 65.9% | NCI-H460 lung 15.1% | HOP-92 NSCLC 53.6% | NCI-H522 lung 91.6% | A549/ATCC NSCLC 43.7% | 786-0 renal 77.8%

COc1ccc(C(c2cc(OC)c(OC)c(OC)c2)N2CCCCC2)cc1 (centres undefined)
inactive: NCI-H23 lung 59.3% | NCI-H322M lung 47.9% | HOP-62 NSCLC 29.8% | NCI-H460 lung 19.4% | HOP-92 NSCLC 44.1% | NCI-H522 lung 19.9% | A549/ATCC NSCLC 49.1% | 786-0 renal 38.8% | COLO 205 colon 16.1%

CCOC(=O)/C(=C(/C)NCC(C)C)c1cc(O)c(O)c2c(C)cc(=O)[nH]c12
inactive: NCI-H23 lung 51.4% | NCI-H322M lung 62.5% | HOP-62 NSCLC 38.2% | NCI-H460 lung 23.1% | HOP-92 NSCLC 40.2% | NCI-H522 lung 26.8% | A549/ATCC NSCLC 45.2% | 786-0 renal 47.4% | COLO 205 colon 99.7%

C=C(C)[C@@H]1CC[C@]2(C(=O)N3CCNCC3)CC[C@]3(C)[C@H](CC[C@@H]4[C@@](C)(CCC(=O)N5CCNCC5)[C@H](C(=C)C)CC[C@]43C)[C@@H]12
active: NCI-H460 lung 8.8%
inactive: NCI-H23 lung 93.2% | NCI-H322M lung 102% | HOP-62 NSCLC 92.9% | HOP-92 NSCLC 95.5% | NCI-H522 lung 71.4% | A549/ATCC NSCLC 75.2% | 786-0 renal 80.2% | COLO 205 colon 77.9%

CNC(=O)c1cc(Oc2ccc3c(c2)sc2nc(-c4ccc(Cl)c(C(F)(F)F)c4)cn23)ccn1
inactive: NCI-H23 lung 53% | NCI-H322M lung 88.5% | HOP-62 NSCLC 75.9% | NCI-H460 lung 51.3% | HOP-92 NSCLC 73.1% | NCI-H522 lung 42.6% | A549/ATCC NSCLC 61% | 786-0 renal 68.6% | COLO 205 colon 58.4%

Clc1ccc2nn3c4ccccc4c(OCCN4CCOCC4)nc3c2c1
inactive: NCI-H23 lung 87.1% | NCI-H322M lung 84.4% | NCI-H460 lung 99.9% | HOP-92 NSCLC 72.9% | NCI-H522 lung 74.5% | A549/ATCC NSCLC 91.8% | 786-0 renal 80.9% | COLO 205 colon 90%

CN(C)CCn1c(=O)c2ccccc2n2nc3ccccc3c12
inactive: NCI-H23 lung 87.3% | NCI-H322M lung 85% | HOP-62 NSCLC 90.9% | NCI-H460 lung 70.4% | HOP-92 NSCLC 99.6% | NCI-H522 lung 97.4% | A549/ATCC NSCLC 61.2% | 786-0 renal 93.9% | COLO 205 colon 57.2%
